Sampled rows, rich in hits. Any-hit rate of the full collection: about 0.44%.
Rango complex inh – Rango-importin beta binding inhibition | Q14974 | Rango CFP/YFP FRET sensor + importin beta, 45 min | Potency, µM (highest dose often 92.2 µM) | 0.031% of 340,000 active; calls by dose curve; note: nearly all actives have a fitted effect of over 15% in size
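Inhibition scored from the CFP 486 nm/YFP 530 nm FRET ratio 45 min after adding 0.125 microM importin beta to 50 nM Rango biosensor preincubated 5 min with compound (room temperature, PBS with DTT, Tween-20, BSA). No-importin wells as positive control.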
Tb PFK inh-1 – T. brucei PFK enzyme inhibition; AID 485367; 0.17% of 330,000 active; Potency, µM (titrated, usually from 57.5 µM), hits mostly inhibitors; T. brucei PFK, ADP-Glo luminescence; note: nearly all actives have a fitted effect of over 60% in size
Target sequence (O15648 whole entry, looked up): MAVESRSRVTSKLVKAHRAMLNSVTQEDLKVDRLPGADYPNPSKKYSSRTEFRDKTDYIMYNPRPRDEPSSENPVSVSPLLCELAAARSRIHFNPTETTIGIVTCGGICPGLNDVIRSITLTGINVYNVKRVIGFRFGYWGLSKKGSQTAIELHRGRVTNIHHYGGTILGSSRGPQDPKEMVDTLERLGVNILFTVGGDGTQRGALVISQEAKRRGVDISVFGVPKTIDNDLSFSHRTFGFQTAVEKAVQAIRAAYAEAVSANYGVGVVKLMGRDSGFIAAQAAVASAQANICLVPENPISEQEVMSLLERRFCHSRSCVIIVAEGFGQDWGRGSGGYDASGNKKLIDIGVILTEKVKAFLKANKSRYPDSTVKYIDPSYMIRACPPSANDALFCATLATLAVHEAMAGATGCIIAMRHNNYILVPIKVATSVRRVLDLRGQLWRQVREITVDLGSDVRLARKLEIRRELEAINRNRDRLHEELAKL
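ADP-Glo luminescence quantified ADP after 45 min at room temperature, with 1.25 nM T. brucei PFK, 0.1 mM ATP and 0.5 mM fructose-6-phosphate in pH 8.0 TEA buffer. qHTS titrations up to 57 µM; curves classified by quality.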
BCR signal inh – inhibitors of chronic active B-cell receptor signaling. ABC-DLBCL IkBa-CBG/CBR reporter, luminescence ratio, 4 h. Potency, µM (series often up to 46.1 µM), most hits filed as inhibitors. 0.05% of 340,000 active; active = well fitted inhibition curve with a large enough effect in the signal ratio, with a control signal flat, not every such curve was filed as active; inconclusive = small, poorly fitted or top-dose-only effect, or effect the other way, or a change in a side signal; the % refers to the signal ratio
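Compounds up to 46 uM were incubated four hours with TMD8 cells whose green CBG68 luciferase is fused to IkappaBalpha; red CBR luminescence normalised the signal, and concentration-effect curves were fitted to fusion, red and ratio data.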
LMNA splice mod – modulators of lamin A splicing; 0.01% of 200,000 active; HeLa LMNA splicing GFP/RFP minigene ratio, 48 h; Potency, µM (titrated, usually from 46.1 µM), most hits filed as inhibitors; AID 1487; active = well fitted inhibition curve with a large enough effect in the signal ratio, with a control signal flat, not every such curve was filed as active; inconclusive = small, poorly fitted or top-dose-only effect, or effect the other way, or a change in a side signal; the % refers to the signal ratio
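S3 HeLa cells stably expressing lamin A-EGFP splicing minigene plus DsRed2, 600 cells/well, 48 h compound exposure at 37C. Laser-scanning cytometry; analysed as GFP (500-530 nm)/RFP (575-640 nm) total intensity ratio; 0.5% DMSO vehicle.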
Luc counter – blocks Kinase-Glo luciferase, a counter-screen artifact | Potency, µM (highest dose often 38.3 µM), most hits filed as inhibitors | AID 1379 | 0.28% of 200,000 active | Kinase-Glo luciferase, ATP luminescence, 8 min | Q27757; note: nearly all actives have a fitted effect of over 60% in size
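Substrate mix (final 50 mM imidazole pH 7.2, 50 mM KCl, 7 mM MgCl2, 10 uM ATP, 0.01% Tween 20, 0.05% BSA) plus pin-tool compound, then Kinase-Glo detection mix; 8 min ambient, luminescence read.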
Rango dissoc inh – prevents RanGTP from dissociating the Rango-importin beta complex; Potency, µM (titrated, usually from 46.1 µM); Biochemical FRET Rango-importin beta, RanGTP-induced dissociation; O95149+P62826; AID 540253; 0.071% of 340,000 active; calls by dose curve; note: nearly all actives have a fitted effect of over 45% in size
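Compounds preincubate 5 min with complex of recombinant Rango and importin beta in PBS with 1 mM DTT. Ran (0.6 uM) loaded with 2 mM GTP plus 0.2 uM RCC1 starts dissociation; FRET is recorded 45 min later.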
TbPFK ATP – orthogonal confirmation of T. brucei phosphofructokinase inhibitors. Tb PFK enzyme, ATP depletion, Kinase-Glo Plus luminescence. shares compounds with Tb PFK inh-1. Potency, µM (highest dose often 57.5 µM). 47% of 1,100 active; calls by dose curve; note: nearly all actives have a fitted effect of over 60% in size
Tb PFK inh-2 – validation of T. brucei phosphofructokinase inhibitors | shares compounds with Tb PFK inh-1 | purified T. brucei PFK, ADP-Glo luminescence, 45 min | Potency, µM (titrated, usually from 57.5 µM), most hits filed as inhibitors | 41% of 1,100 active; note: nearly all actives have a fitted effect of over 60% in size
Large screens that a line does not name were inactive (follow-up assays come after a bar, where shown). Unless noted, calls come from the whole dose curve; as a rule, active = well fitted curve in the direction sought with a large enough effect; inconclusive = small, poorly fitted or top-dose-only effect, or another doubt; inactive = no such curve, though single readings can be large; an effect the other way counts as inactive or inconclusive.

O=C1NC(=O)N(Cc2ccc(F)cc2)C(=O)/C1=C/c1cccs1	none (no result: LMNA splice mod)
Cc1cccc(-n2c(C)nc3ccccc3c2=O)c1C	none
O=C(Nc1ccc(F)c(Cl)c1)Nn1cnnc1	Tb PFK inh-1 17µM (no result: Rango complex inh, LMNA splice mod, Luc counter, Rango dissoc inh) | TbPFK ATP inconclusive | Tb PFK inh-2 inconclusive
NS(=O)(=O)c1ccc(NC(=O)C2COc3ccccc3O2)cc1 (centres undefined)	Tb PFK inh-1 21µM | TbPFK ATP 6.7µM | Tb PFK inh-2 30µM
Cc1ncc([N+](=O)[O-])n1CC(=O)Nc1ccc(F)c(F)c1	Rango complex inh inconclusive, Tb PFK inh-1 inconclusive (no result: LMNA splice mod, Luc counter) | TbPFK ATP inconclusive | Tb PFK inh-2 inconclusive
Cc1cc(Br)ccc1N=C1NC(=O)CS1	Tb PFK inh-1 inconclusive (no result: LMNA splice mod, Luc counter) | TbPFK ATP inconclusive | Tb PFK inh-2 inactive
CN(C)C(=O)Oc1ccc(Br)cc1C(=O)Nc1ccc(F)c(Cl)c1	BCR signal inh inconclusive (no result: LMNA splice mod, Luc counter)
O=C(Cn1cnc([N+](=O)[O-])c1)Nc1ccc(F)c(Cl)c1	Tb PFK inh-1 24µM, BCR signal inh inconclusive (no result: LMNA splice mod, Luc counter) | TbPFK ATP 7.6µM | Tb PFK inh-2 11µM
Nn1c(SCC(=O)Nc2cccnc2Cl)nnc1-c1ccccc1	Tb PFK inh-1 inconclusive (no result: LMNA splice mod, Luc counter) | TbPFK ATP 9.5µM | Tb PFK inh-2 11µM
CCC(=O)Nc1ccc(F)c(Cl)c1	Tb PFK inh-1 30µM | TbPFK ATP inconclusive | Tb PFK inh-2 inconclusive
CNC(=O)Oc1ccc2c(c1)[C@@]1(C)CCN(C)[C@@H]1N2C	none (no result: Rango complex inh, Tb PFK inh-1, BCR signal inh, Rango dissoc inh)
COc1cc(/C=C(\C#N)C(=O)c2ccc(O)c(O)c2)cc(I)c1O	Rango complex inh inconclusive, Tb PFK inh-1 1.7µM, BCR signal inh inconclusive, Rango dissoc inh inconclusive | TbPFK ATP inactive | Tb PFK inh-2 inactive
Nc1nc(SCc2ccc(Cl)c(Cl)c2)n[nH]1	Tb PFK inh-1 13µM, BCR signal inh inconclusive | TbPFK ATP 9.5µM | Tb PFK inh-2 13µM
COc1ccccc1C(=O)NCC(=O)OCC(=O)Nc1ccc2[nH]c(=O)[nH]c2c1	Tb PFK inh-1 27µM (no result: LMNA splice mod, Luc counter) | TbPFK ATP inconclusive | Tb PFK inh-2 inconclusive
O=C(Cc1ccc(Cl)c(Cl)c1)NCC1(N2CCOCC2)CCCCC1	none
Nc1nc(SCCC(F)=C(F)F)n[nH]1	none
COC(=O)C1C=C2c3cccc4[nH]cc(c34)CC2N(C)C1 (centres undefined)	none (no result: Rango complex inh, LMNA splice mod, Luc counter, Rango dissoc inh)
COC(=O)/C(C#N)=C(/Nc1ccc(F)c(Cl)c1)C(F)(F)F	Tb PFK inh-1 27µM, BCR signal inh inconclusive (no result: LMNA splice mod, Luc counter) | TbPFK ATP 12µM | Tb PFK inh-2 27µM
COc1ccc(OCC(=O)OCC(=O)Nc2ccc3[nH]c(=O)[nH]c3c2)cc1	Tb PFK inh-1 30µM (no result: LMNA splice mod, Luc counter) | TbPFK ATP inconclusive | Tb PFK inh-2 inconclusive
O=C(CSc1n[nH]c(=O)n1C1CC1)Nc1ccc(F)c(Cl)c1	Tb PFK inh-1 inconclusive, BCR signal inh inconclusive (no result: LMNA splice mod, Luc counter) | TbPFK ATP inconclusive | Tb PFK inh-2 inconclusive
Cc1cccc(-n2c(C)nc3ccccc3c2=O)n1	BCR signal inh inconclusive
COc1ccc(NP(=O)(Oc2ccccc2OC)Oc2ccccc2OC)cc1	none
Nn1c(SCC(=O)Nc2ccc(F)cc2F)nnc1-c1cccnc1	BCR signal inh inconclusive (no result: Luc counter)
CCOc1ccc(NC(=O)c2c(O)[nH]c(=O)[nH]c2=O)cc1	none (no result: Tb PFK inh-1, BCR signal inh, LMNA splice mod, Luc counter)
O=C(COc1ccc(Cl)cc1)Nc1ccc2[nH]ncc2c1	Tb PFK inh-1 inconclusive (no result: LMNA splice mod, Luc counter) | TbPFK ATP 17µM | Tb PFK inh-2 24µM
O=C1C=C(NCc2ccc(Cl)c(Cl)c2)C2(CCCCC2)O1	Tb PFK inh-1 17µM, LMNA splice mod inconclusive | TbPFK ATP 6µM | Tb PFK inh-2 24µM
CC(=O)N1CCN(CC(=O)Nc2ccc(C#N)c(Cl)c2)CC1	none
Cc1ccc(OCC(=O)NCCN2CCN(C(=O)COc3ccc(C)cc3)CC2)cc1	none
Cc1ccc(C2=NCC(=O)Nc3ccc(Br)cc32)cc1	BCR signal inh inconclusive (no result: LMNA splice mod, Luc counter)

Source: PubChem (National Center for Advancing Translational Sciences (NCATS))
